# Tests used:
# Assay in all cases: DAPPL (digital affinity profiling via proximity ligation, sequencing); 10 mM Tris-HCl pH 7.5, 50 mM NaCl, 1 mM DTT, 4% glycerol, room temperature, 30 min; GST-TFs on glutathione beads, 16-mer random dsDNA library, 0.1% formaldehyde crosslink after washing; high values mean tight binding
# Settings in all cases: protein: recombinant; tags: N-terminal GST; dsDNA, one strand shown
# [1] = target: ETV1 (Homo sapiens, UniProt P50549 1-477)
# Outline: (§1)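 Binding signal is each hexamer's read frequency for a factor divided by its frequency in the tag-only sample. The factors were GST-fused human transcription factors from yeast, captured on glutathione beads, DNA-barcoded and pooled with that sample. Pools were incubated with 200 nmole of a random double-stranded 16-mer DNA library in Tris/NaCl/DTT/glycerol buffer at room temperature for 30 min, then washed, crosslinked with 0.1% formaldehyde, proximity-ligated with BsaI/T4 ligase (1 h, 37 °C), PCR-amplified and sequenced on an Illumina NextSeq500.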
# [2] = target: T1, ERF (Homo sapiens, UniProt P50548 1-548)
# T1 sequence: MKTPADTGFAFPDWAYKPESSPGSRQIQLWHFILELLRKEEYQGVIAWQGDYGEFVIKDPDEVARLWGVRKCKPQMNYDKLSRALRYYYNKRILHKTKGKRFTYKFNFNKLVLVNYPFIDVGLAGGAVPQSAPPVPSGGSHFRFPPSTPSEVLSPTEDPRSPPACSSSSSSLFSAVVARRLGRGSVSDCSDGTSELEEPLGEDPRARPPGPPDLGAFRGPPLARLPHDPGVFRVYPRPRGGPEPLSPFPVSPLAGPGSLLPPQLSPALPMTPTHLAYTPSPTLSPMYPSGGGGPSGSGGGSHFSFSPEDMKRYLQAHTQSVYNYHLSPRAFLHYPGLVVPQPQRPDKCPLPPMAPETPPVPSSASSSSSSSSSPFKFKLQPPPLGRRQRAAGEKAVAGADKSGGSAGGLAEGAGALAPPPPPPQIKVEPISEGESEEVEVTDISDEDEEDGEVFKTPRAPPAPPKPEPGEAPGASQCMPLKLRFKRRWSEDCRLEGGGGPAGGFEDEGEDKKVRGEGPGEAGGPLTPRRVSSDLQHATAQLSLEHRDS
# Outline: as §1
# [3] = target: T2, ETV3L (Homo sapiens, UniProt Q6ZN32 1-361)
# T2 sequence: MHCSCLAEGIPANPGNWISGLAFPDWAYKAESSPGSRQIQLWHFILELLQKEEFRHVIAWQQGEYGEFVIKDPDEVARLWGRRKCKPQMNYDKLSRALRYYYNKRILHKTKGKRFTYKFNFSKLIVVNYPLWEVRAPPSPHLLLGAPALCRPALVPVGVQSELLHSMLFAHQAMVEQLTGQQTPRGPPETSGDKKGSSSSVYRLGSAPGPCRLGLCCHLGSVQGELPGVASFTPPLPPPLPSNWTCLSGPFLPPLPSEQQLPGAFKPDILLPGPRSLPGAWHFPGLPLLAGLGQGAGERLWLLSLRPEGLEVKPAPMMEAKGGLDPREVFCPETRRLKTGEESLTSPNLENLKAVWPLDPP
# Outline: as §1
# [4] = target: T3, ETS2 (Homo sapiens, UniProt P15036 1-469)
# T3 sequence: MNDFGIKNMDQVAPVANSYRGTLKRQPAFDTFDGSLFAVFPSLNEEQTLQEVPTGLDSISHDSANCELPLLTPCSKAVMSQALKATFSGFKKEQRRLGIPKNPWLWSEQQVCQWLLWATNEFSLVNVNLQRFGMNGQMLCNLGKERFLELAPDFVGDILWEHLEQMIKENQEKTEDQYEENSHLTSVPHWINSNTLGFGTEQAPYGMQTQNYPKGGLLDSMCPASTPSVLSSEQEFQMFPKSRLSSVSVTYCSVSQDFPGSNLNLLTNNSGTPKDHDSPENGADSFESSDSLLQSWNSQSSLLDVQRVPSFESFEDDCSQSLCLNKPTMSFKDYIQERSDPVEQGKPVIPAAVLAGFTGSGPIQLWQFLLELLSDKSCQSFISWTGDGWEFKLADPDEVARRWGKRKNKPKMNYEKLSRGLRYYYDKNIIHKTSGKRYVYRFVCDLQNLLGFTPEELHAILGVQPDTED
# Outline: as §1
# [5] = target: T4, SPDEF (Homo sapiens, UniProt O95238 1-335)
# T4 sequence: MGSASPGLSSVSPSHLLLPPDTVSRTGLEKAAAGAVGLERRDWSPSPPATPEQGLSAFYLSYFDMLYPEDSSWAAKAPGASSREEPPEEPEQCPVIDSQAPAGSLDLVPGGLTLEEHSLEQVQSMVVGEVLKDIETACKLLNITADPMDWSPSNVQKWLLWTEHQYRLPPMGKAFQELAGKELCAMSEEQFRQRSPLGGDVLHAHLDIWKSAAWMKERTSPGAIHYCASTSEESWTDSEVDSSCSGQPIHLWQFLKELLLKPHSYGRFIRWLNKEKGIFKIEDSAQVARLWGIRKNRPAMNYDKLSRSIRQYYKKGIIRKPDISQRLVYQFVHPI
# Outline: as §1
# [6] = target: T5, ETV7 (Homo sapiens, UniProt Q9Y603 1-341)
# T5 sequence: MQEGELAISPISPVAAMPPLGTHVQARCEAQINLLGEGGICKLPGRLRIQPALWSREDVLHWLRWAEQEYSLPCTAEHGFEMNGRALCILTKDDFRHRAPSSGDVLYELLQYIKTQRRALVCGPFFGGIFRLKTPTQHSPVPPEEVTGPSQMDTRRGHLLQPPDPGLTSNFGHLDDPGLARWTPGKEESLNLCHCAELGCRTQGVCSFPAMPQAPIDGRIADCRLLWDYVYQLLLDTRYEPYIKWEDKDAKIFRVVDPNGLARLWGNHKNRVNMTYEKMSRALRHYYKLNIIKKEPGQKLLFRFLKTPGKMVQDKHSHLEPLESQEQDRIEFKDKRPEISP
# Outline: as §1
# [7] = target: T6, ELF5 (Homo sapiens, UniProt Q9UKW6-2 1-255)
# T6 sequence: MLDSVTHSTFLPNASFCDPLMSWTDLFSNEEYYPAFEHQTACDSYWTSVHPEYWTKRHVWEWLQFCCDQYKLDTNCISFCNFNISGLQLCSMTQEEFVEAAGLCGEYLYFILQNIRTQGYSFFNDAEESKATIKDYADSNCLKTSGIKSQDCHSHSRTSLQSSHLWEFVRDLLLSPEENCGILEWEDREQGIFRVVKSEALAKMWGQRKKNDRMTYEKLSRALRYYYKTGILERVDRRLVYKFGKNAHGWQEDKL
# Outline: as §1
# [8] = target: T7, ETV3 (Homo sapiens, UniProt P41162-2 1-143)
# T7 sequence: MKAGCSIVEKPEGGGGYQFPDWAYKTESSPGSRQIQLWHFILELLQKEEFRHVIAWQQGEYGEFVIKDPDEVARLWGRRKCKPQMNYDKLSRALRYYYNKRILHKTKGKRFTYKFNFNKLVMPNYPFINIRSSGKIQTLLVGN
# Outline: as §1
# [9] = target: ETV6 (Homo sapiens, UniProt P41212 1-452)
# Sequence of ETV6 (P41212 whole entry): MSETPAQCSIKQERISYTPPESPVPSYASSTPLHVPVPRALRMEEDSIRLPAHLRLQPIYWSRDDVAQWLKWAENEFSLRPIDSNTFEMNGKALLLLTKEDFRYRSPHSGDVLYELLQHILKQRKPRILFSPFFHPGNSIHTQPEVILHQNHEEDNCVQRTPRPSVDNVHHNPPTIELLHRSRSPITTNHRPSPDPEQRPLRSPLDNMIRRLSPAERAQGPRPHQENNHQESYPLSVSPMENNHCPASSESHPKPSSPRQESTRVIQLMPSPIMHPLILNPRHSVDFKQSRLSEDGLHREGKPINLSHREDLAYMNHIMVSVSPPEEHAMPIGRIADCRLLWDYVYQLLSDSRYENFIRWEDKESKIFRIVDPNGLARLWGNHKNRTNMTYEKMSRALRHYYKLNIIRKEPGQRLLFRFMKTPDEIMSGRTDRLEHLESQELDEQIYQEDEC
# Outline: as §1
# Sequence of ETV1 (P50549 whole entry, the tested form may be a part): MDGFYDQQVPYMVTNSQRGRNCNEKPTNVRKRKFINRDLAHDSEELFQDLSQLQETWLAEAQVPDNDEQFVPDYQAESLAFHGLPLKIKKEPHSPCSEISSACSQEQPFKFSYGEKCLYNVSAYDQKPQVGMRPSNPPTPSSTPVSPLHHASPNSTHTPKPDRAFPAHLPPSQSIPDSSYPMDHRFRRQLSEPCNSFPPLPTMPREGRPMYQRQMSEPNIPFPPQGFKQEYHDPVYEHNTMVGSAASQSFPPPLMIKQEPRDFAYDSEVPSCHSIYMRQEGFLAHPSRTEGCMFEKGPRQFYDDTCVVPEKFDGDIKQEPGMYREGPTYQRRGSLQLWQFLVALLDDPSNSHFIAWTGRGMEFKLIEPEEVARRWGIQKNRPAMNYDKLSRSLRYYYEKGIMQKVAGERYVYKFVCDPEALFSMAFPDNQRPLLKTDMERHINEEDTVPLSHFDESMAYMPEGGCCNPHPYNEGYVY
sequence,measurement,setting,value
TTCCGG,binding signal,[1],"6.12 fold enrichment (6-mer frequency, TF over GST control)"
same,binding signal,[2],"4.81 fold enrichment (6-mer frequency, TF over GST control)"
same,binding signal,[3],"5.36 fold enrichment (6-mer frequency, TF over GST control)"
same,binding signal,[4],"6 fold enrichment (6-mer frequency, TF over GST control)"
same,binding signal,[5],"6.57 fold enrichment (6-mer frequency, TF over GST control)"
same,binding signal,[6],"5.39 fold enrichment (6-mer frequency, TF over GST control)"
same,binding signal,[7],"8.59 fold enrichment (6-mer frequency, TF over GST control)"
same,binding signal,[8],"6.28 fold enrichment (6-mer frequency, TF over GST control)"
same,binding signal,[9],"6.93 fold enrichment (6-mer frequency, TF over GST control)"

# Reference: paper PMC7862700, “An all-to-all approach to the identification of sequence-specific readers for epigenetic DNA modifications on cytosine”
